Bioassay records deposited in PubChem BioAssay by Johns Hopkins Ion Channel Center.
Only some compounds are listed: those with a hit (about 1.6% of all), similar ones and a draw of the others.
KCNQ2 block – rat KCNQ2 potassium channel inhibitors, primary screen, cell-based, CHO-K1, FluxOR thallium flux, B-score. Potassium voltage-gated channel subfamily KQT member 2 (Rattus norvegicus), O88943. 1.1% of 310,000 active. AID 2156, 2009. B-score at 10 µM. 20 min; hits give low values;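 active = fluorescence ratio B-score at most minus 3 library SDs, with starting brightness B-score within 2 library SDs, cut at about -5.5 in these data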
Target sequence (O88943 whole entry, looked up): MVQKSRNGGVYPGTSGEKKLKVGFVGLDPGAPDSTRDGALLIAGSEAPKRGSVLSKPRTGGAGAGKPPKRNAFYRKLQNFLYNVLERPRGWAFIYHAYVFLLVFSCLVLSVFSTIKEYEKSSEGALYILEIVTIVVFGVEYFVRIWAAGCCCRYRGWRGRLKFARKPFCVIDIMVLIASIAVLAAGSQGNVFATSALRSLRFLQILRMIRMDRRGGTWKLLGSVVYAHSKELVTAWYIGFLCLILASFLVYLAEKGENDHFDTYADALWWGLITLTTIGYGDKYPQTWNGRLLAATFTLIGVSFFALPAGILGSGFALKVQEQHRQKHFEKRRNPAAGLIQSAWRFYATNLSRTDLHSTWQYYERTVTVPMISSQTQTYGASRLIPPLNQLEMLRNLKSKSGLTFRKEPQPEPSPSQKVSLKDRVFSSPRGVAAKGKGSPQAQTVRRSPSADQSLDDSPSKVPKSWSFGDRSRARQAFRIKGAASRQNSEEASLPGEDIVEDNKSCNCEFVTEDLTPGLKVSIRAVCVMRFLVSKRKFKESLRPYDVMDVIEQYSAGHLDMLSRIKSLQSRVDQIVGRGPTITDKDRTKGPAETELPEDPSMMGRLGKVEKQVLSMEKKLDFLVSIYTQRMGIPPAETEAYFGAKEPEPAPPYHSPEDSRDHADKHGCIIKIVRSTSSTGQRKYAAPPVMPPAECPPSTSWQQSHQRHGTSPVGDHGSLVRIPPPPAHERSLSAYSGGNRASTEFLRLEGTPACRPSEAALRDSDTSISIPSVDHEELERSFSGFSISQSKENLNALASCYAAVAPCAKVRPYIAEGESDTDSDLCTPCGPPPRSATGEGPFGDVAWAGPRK
KCNQ2 pot – potentiators of rat KCNQ2 potassium channel; CHO-K1 KCNQ2, FluxOR thallium flux fluorescence; hits give high values; B-score at 10 µM; 0.54% of 310,000 active;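 active = fluorescence ratio B-score at least 3 SD of library B-scores, with initial fluorescence B-score within 3 of them, cut at about 5.3 in these data; same plate scores as AID 2156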;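 also: B-score of peak minus minimum over baseline fluorescence ratio after K+ and Tl+ stimulus; positive B-score means potentiation of KCNQ2 with more thallium influx and brighter signal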
* hit, by the source's call.

Screening O=C(COc1ccccc1)NC(NC(=S)Nc1ccccc1O)C(Cl)(Cl)Cl (stereo not given) returned KCNQ2 block -6.2* and KCNQ2 pot -6.2.
CCN1C(=O)/C(=C/c2ccc(C)s2)SC1=Nc1ccc(OC)cc1 was read as KCNQ2 block -6.3* and KCNQ2 pot -6.3.
For O=c1cc(CN2CCN(S(=O)(=O)c3ccc4c(c3)OCCO4)CC2)c2ccc(O)cc2o1 the results were KCNQ2 block -5.6* and KCNQ2 pot -5.6.
Screening COc1cc(CNCCN2CCOCC2)ccc1OCc1ccc(Cl)cc1Cl returned KCNQ2 block inactive.
CCOc1ccc(/C=C2\C(=O)c3ccccc3OC2c2ccccc2)cc1 (stereo not given) was read as KCNQ2 block -6.2* and KCNQ2 pot -6.2.
Screening COc1ccc(C(=O)Nc2nnc(S(=O)(=O)N3CCOCC3)s2)cc1 returned KCNQ2 block inactive.
`Cc1ccc(C)c(Cn2c3ccccc3c3cnn(CC(=O)NCc4ccccn4)c(=O)c32)c1` gave KCNQ2 block inactive and KCNQ2 pot 1.2.
Screening CCc1noc(C)c1C(=O)N1CCCSC1=Nc1ccccc1C(C)C returned KCNQ2 block -5.7* and KCNQ2 pot -5.7.
Cc1ccc(C(c2cc(Br)ccc2O)N2CCSCC2)cc1 (stereo not given) was read as KCNQ2 block -5.8* and KCNQ2 pot -5.8.
`O=c1c(C(c2nnnn2C2CCCCC2)N2CCCCC2)coc2ccc(Cl)cc12` (stereo not given) gave KCNQ2 block inactive.
COc1cc(-c2nnc(SCC(=O)N3c4ccccc4Sc4ccccc43)o2)cc(OC)c1OC was read as KCNQ2 block inactive.
Screening COc1cccc(C(=O)NCCS(=O)(=O)NCc2ccco2)c1 returned KCNQ2 block inactive.
`CSc1nnc([C@@H]2CCCN2C(=O)OC(C)(C)C)o1` gave KCNQ2 block inactive.
For COC(=O)/C(=C\c1ccc2c(c1)c1ccccc1n2C)NC(=O)c1ccccc1 the results were KCNQ2 block -7.6* and KCNQ2 pot -7.6.
Screening COc1ccccc1N=NC1=C(O)CC(C)(C)CC1=O returned KCNQ2 block inactive.
Screening O=C(CCSCc1cccc(F)c1)NCCc1ccccc1 returned KCNQ2 block inactive and KCNQ2 pot 0.13.
`COc1ccc(NCc2nnc(SCC(=O)c3ccc(OC)cc3)o2)cc1` gave KCNQ2 block inactive and KCNQ2 pot 0.8.
COc1ccc(CCN=C(N)C(C)c2ccccc2)cc1OC (stereo not given) was read as KCNQ2 block inactive and KCNQ2 pot 0.65.
O=C(NCC1CCN(Cc2ccc(Cl)cc2)CC1)C1CCCN(c2ncnc3c2nc2n3CCCCC2)C1 (stereo not given) was read as KCNQ2 block -6.6* and KCNQ2 pot -6.6.
For COC(=O)c1cn(NC(=O)c2cc(OC)cc(OC)c2)c(=O)c2ccccc12 the results were KCNQ2 block inactive and KCNQ2 pot 0.43.
Cc1cc2nc(-c3ccc(=O)[nH]c3)n(Cc3ccccc3)c2cc1C was read as KCNQ2 block inactive.
For CC(Oc1ccc(Br)cc1)c1nc2c3ccccc3nc(=S)n2[nH]1 (stereo not given) the results were KCNQ2 block inactive and KCNQ2 pot 5.4*.
`COC(=O)C1=C(C)N(c2cccc(OC)c2)C(=O)/C1=C\c1ccco1` gave KCNQ2 block -6.2* and KCNQ2 pot -6.2.
For Clc1ccccc1CSc1snnc1-c1ccccc1 the results were KCNQ2 block -5.5* and KCNQ2 pot -5.5.
Screening CC(NS(=O)(=O)c1ccc2c(c1)OCCO2)c1ccccc1 (stereo not given) returned KCNQ2 block inactive and KCNQ2 pot 0.93.
For CC(C)c1ccc(NC(=O)Cc2ccc(NC3=NC4CS(=O)(=O)CC4S3)cc2)cc1 (stereo not given) the results were KCNQ2 block inactive.
`COc1cc(NC(=O)c2cccs2)cc(OC)c1` gave KCNQ2 block inactive and KCNQ2 pot 6.6*.
For Cc1cc([N+](=O)[O-])nn1Cc1ccc(C(=O)N/N=C/c2ccc(N(C)C)cc2)cc1 the results were KCNQ2 block inactive and KCNQ2 pot 0.92.
`Oc1c(Cl)cc(Cl)cc1/C=N/c1nc(-c2ccc(Cl)cc2)cs1` gave KCNQ2 block inactive and KCNQ2 pot 2.2.
Cc1cc(Cl)ccc1OC(C)C(=O)N1CCCN(C(=O)C(C)Oc2ccc(Cl)cc2C)CC1 (stereo not given) was read as KCNQ2 block -6.2* and KCNQ2 pot -6.2.
`COc1ccc(-c2nnc(-c3ccc(F)cc3)o2)cc1` gave KCNQ2 block inactive and KCNQ2 pot 0.41.
Screening O=C1CN(C(=O)c2ccc3nc(Cc4cccc(Cl)c4)oc3c2)CCN1 returned KCNQ2 block inactive and KCNQ2 pot 1.3.
`CC(=O)Oc1cccc(Nc2ncnc3ccccc23)c1` gave KCNQ2 block inactive.
`O=C(CSC1=NS(=O)(=O)c2ccccc21)Nc1ccccc1` gave KCNQ2 block -6.4* and KCNQ2 pot -6.4.
Screening COc1ccc(-c2noc(-c3ccccc3-c3ccccc3)n2)cc1 returned KCNQ2 block -6.6* and KCNQ2 pot -6.6.
`CCOC(=O)Cc1csc(NC(=S)NC(=O)CC(C)C)n1` gave KCNQ2 block inactive.
For Cc1ccc(S(=O)(=O)N2CCOC23CCN(C(=O)c2ccccc2Br)CC3)cc1 the results were KCNQ2 block inactive.
For O=C(c1ccsc1)N1CCCC(N2CCOCC2)C1 (stereo not given) the results were KCNQ2 block inactive and KCNQ2 pot 0.67.
For O=C(C(=O)N1CCOCC1)c1cn(CCOc2ccccc2)c2ccccc12 the results were KCNQ2 block inactive.
O=C(Cc1ccccc1)Nc1nc(=O)c2ccccc2s1 was read as KCNQ2 block inactive and KCNQ2 pot 2.7.
For COc1ccc(OC)c(C(=O)CSc2nnc(Cc3cccs3)n2CCc2ccccc2)c1 the results were KCNQ2 block -7.1* and KCNQ2 pot -7.1.
`Cc1ccccc1OCc1nnc2c3cnn(C)c3ncn12` gave KCNQ2 block inactive.
`CCN1CCN(C(=O)c2cn(CCOC)c(=O)c3c2c2ccccc2n3C)CC1` gave KCNQ2 block inactive and KCNQ2 pot 0.06.
Screening CCn1ncc(/C=N/NC(=O)c2ccc3c(c2)OCO3)c1C returned KCNQ2 block inactive.
Screening O=C(Nc1ccc(Cl)c(Cl)c1)Nc1cc(S(=O)(=O)N2CCOCC2)ccc1N1CCCC1 returned KCNQ2 block inactive.
Screening CC(C)CC(=O)Nc1nnc(S(=O)(=O)Nc2ccccc2)s1 returned KCNQ2 block inactive.
Screening O=C(O)C1CCN(C(=O)c2ccc3c(c2)OCO3)CC1 returned KCNQ2 block inactive and KCNQ2 pot 0.27.
O=C(OCC(=O)N1CCN(C(=O)c2ccco2)CC1)c1cc(-c2ccccc2)nc2ccccc12 was read as KCNQ2 block inactive.
